Results taken from PubChem BioAssay (NCI).
Compounds without any hit were thinned out: in the full panel of roughly 79,000, 15% have a hit. Activity calls are given as the source filed them. No stated cut-off is given here; in the data, active means growth inhibition above about 70%; inactive means the rest.

Key:
[1] = NCI Yeast Anticancer Drug Screen. Data for the rad52 strain (AID 147);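 further: 0% = growth of vehicle-treated control cultures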; conditions: S. cerevisiae rad52 mutant growth inhibition, active compounds read high
Procedure, shortened: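 DNA repair-defective yeast; compound exposure; growth scored against vehicle controls.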

[2] = NCI Yeast Anticancer Drug Screen. Data for the rad50EPP+ strain (AID 151);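 further: 0% = growth of vehicle-treated control cultures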; conditions: S. cerevisiae rad50 mutant strain, active compounds read high
Procedure, shortened: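 rad50EPP+ yeast treated with test compounds. Readout: growth vs vehicle control.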

[3] = NCI Yeast Anticancer Drug Screen. Data for the mgt1 strain (AID 153); conditions: S. cerevisiae mgt1 mutant growth inhibition, active compounds read high
Procedure, shortened: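 Growth inhibition relative to vehicle controls was scored for the mgt1 yeast strain after compound exposure.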

[4] = NCI Yeast Anticancer Drug Screen. Data for the rad50 strain (AID 155);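 further: 0% = growth of vehicle-only cultures of the same strain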; conditions: S. cerevisiae rad50 strain growth inhibition, active compounds read high
Procedure, shortened: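 DNA repair mutant yeast, compound exposure, growth read-out; inhibition is taken relative to vehicle.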

[5] = NCI Yeast Anticancer Drug Screen. Data for the mec2-1 strain (AID 157); conditions: S. cerevisiae mec2-1 strain, active compounds read high
Procedure, shortened: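 Growth inhibition is read against vehicle-treated controls after compound exposure of the mec2-1 yeast strain, which is defective in DNA damage repair or cell cycle control.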

[6] = NCI Yeast Anticancer Drug Screen. Data for the rad14 strain (AID 159);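 further: 0% = growth of vehicle-treated control cultures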; conditions: S. cerevisiae rad14 strain growth inhibition, active compounds read high
Procedure, shortened: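 DNA repair-defective yeast, compound-exposed; % growth inhibition derived by comparison with vehicle-treated controls.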

[7] = NCI Yeast Anticancer Drug Screen. Data for the sgs1 mgt1 strain (AID 161);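 further: 0% = growth of cultures given vehicle only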; conditions: S. cerevisiae sgs1 mgt1 strain, active compounds read high
Procedure, shortened: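 Compounds are added to genetically altered yeast, and growth is compared with cultures given vehicle alone to give percent inhibition.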

[8] = NCI Yeast Anticancer Drug Screen. Data for the CLN2oe strain (AID 163);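 further: 0% = growth of vehicle-only control cultures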; conditions: S. cerevisiae CLN2oe strain, active compounds read high
Procedure, shortened: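 Compound-treated yeast; growth vs vehicle ctrl = % inhibition. Genetically altered strain (cell-cycle control).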

[9] = NCI Yeast Anticancer Drug Screen. Data for the cln2 rad14 strain (AID 165);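 further: 0% = growth equal to vehicle treated cultures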; conditions: S. cerevisiae cln2 rad14 strain, active compounds read high
Procedure, shortened: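 Growth inhibition, relative to vehicle-treated controls, is the read-out. The test organism is a yeast strain with defined genetic alterations, cln2 rad14.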

[10] = NCI Yeast Anticancer Drug Screen. Data for the bub3 strain (AID 167); conditions: S. cerevisiae bub3 mutant strain, active compounds read high
Procedure, shortened: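 In this screen, a yeast mutant lacking normal mitotic checkpoint function is challenged with compound. Relative growth versus vehicle gives the inhibition value.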

[11] = NCI Yeast Anticancer Drug Screen. Data for the wt2 strain (AID 169);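 further: 0% = growth of vehicle-treated yeast cultures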; conditions: S. cerevisiae wt2 strain growth inhibition, active compounds read high
Procedure, shortened: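 Compound exposure of yeast; growth compared with vehicle controls; inhibition reported.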

[12] = NCI Yeast Anticancer Drug Screen. Data for the mlh1 strain (AID 171);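 further: 0% = growth of vehicle-treated control cultures of the same strain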; conditions: S. cerevisiae mlh1 strain growth inhibition, active compounds read high
Procedure, shortened: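 Compounds are applied to a genetically altered yeast strain, and its growth is compared with that of vehicle-treated cultures to give percent inhibition.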

[13] = NCI Yeast Anticancer Drug Screen. Data for the sgs1 strain (AID 173);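 further: 0% = growth of vehicle-only control cultures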; conditions: S. cerevisiae sgs1 mutant, active compounds read high
Procedure, shortened: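 Compounds applied to genetically altered yeast; growth compared with vehicle-treated cultures to give % inhibition.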

[14] = NCI Yeast Anticancer Drug Screen. Data for the mlh1 rad18 strain (AID 175); conditions: S. cerevisiae mlh1 rad18 strain growth inhibition, active compounds read high
Procedure, shortened: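 Cells of a genetically altered yeast strain, deficient in DNA damage repair, were treated with compound. Their growth was then compared with that of vehicle-treated cultures to give inhibition.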

[15] = NCI Yeast Anticancer Drug Screen. Data for the rad18 strain (AID 177); conditions: S. cerevisiae rad18 mutant growth inhibition, active compounds read high
Procedure, shortened: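 Compounds are applied to a repair-deficient yeast strain, and growth is compared with that of vehicle-treated cultures to give percent inhibition.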

[16] = at 5.0 µM (retest, dose inferred, filed as 0.5)
[17] = at 50.0 µM (retest, dose inferred, filed as 5.0)

Measured: growth inhibition

O=C1c2c(O)cccc2-c2nn(CCNCCO)c3ccc(NCCNCCO)c1c23
inactive: [1]; at 1.2 µM 17% | [1]; at 3.7 µM 43% | [2]; at 1.2 µM 15% | [2]; at 3.7 µM 19% | [2]; at 11.0 µM 39% | [2]; at 33.0 µM 54% | [3]; at 1.2 µM 16% | [3]; at 3.7 µM 11% | [3]; at 11.0 µM -3% | [3]; at 33.0 µM -10% | [3]; at 100.0 µM 2% | [4]; at 1.2 µM 26% | [4]; at 3.7 µM 42% | [4]; [16] 27% | [5]; at 1.2 µM 42% | [5]; at 3.7 µM 29% | [5]; [16] -25% | [5]; at 11.0 µM 40% | [5]; at 33.0 µM 10% | [5]; [17] -14% | [5]; at 50.0 µM 20.4% | [5]; at 100.0 µM 39% | [6]; at 1.2 µM -3% | [6]; at 3.7 µM -2% | [6]; at 11.0 µM -21% | [6]; at 33.0 µM -13% | [6]; at 100.0 µM 2% | [7]; [16] 1% | [7]; [17] -2% | [7]; at 50.0 µM 7% | [8]; at 1.2 µM 26% | [8]; at 3.7 µM 22% | [8]; at 11.0 µM 21% | [8]; at 33.0 µM 5% | [8]; at 100.0 µM 18% | [9]; [16] 26% | [9]; [17] 14% | [9]; at 50.0 µM -7.2% | [10]; at 1.2 µM 1% | [10]; at 3.7 µM -9% | [10]; [16] -24% | [10]; at 11.0 µM -15% | [10]; at 33.0 µM -30% | [10]; [17] -13% | [10]; at 50.0 µM -19.2% | [10]; at 100.0 µM -26% | [11]; at 1.2 µM -46% | [11]; at 3.7 µM -27% | [11]; at 11.0 µM -41% | [11]; at 33.0 µM -53% | [11]; at 100.0 µM -42% | [12]; at 1.2 µM 29% | [12]; at 3.7 µM 7% | [12]; at 11.0 µM 15% | [12]; at 33.0 µM 13% | [12]; at 100.0 µM 21% | [13]; at 1.2 µM 7% | [13]; at 3.7 µM 5% | [13]; at 11.0 µM 7% | [13]; at 33.0 µM 11% | [13]; at 100.0 µM 28% | [14]; [16] -6% | [14]; [17] -7% | [15]; at 1.2 µM 13% | [15]; at 3.7 µM 15% | [15]; at 11.0 µM -2% | [15]; at 33.0 µM 9% | [15]; at 100.0 µM 0%
active: [1]; at 11.0 µM 73% | [1]; at 33.0 µM 81% | [1]; at 100.0 µM 87% | [2]; at 100.0 µM 77% | [4]; at 11.0 µM 74% | [4]; at 33.0 µM 85% | [4]; [17] 79% | [4]; at 50.0 µM 76.9% | [4]; at 100.0 µM 87%

O=C1C=CC(=O)N1c1ccc(N2C(=O)C=CC2=O)cc1
inactive: [1]; at 1.2 µM 43% | [2]; at 1.2 µM 3% | [2]; at 3.7 µM 49% | [3]; at 1.2 µM 60% | [4]; at 1.2 µM 32% | [4]; [16] 44% | [5]; at 1.2 µM 46% | [5]; [16] 39% | [6]; at 1.2 µM 17% | [7]; [16] -16% | [8]; at 1.2 µM 35% | [8]; at 3.7 µM 59% | [9]; [16] 47% | [10]; at 1.2 µM 48% | [10]; [16] 19% | [11]; at 1.2 µM 9% | [12]; at 1.2 µM 49% | [13]; at 1.2 µM 41% | [14]; [16] 37% | [15]; at 1.2 µM 46%
active: [1]; at 3.7 µM 93% | [1]; at 11.0 µM 100% | [1]; at 33.0 µM 100% | [1]; at 100.0 µM 99% | [2]; at 11.0 µM 85% | [2]; at 33.0 µM 99% | [2]; at 100.0 µM 99% | [3]; at 3.7 µM 102% | [3]; at 11.0 µM 100% | [3]; at 33.0 µM 100% | [3]; at 100.0 µM 98% | [4]; at 3.7 µM 97% | [4]; at 11.0 µM 100% | [4]; at 33.0 µM 100% | [4]; [17] 73% | [4]; at 50.0 µM 92.2% | [4]; at 100.0 µM 99% | [5]; at 3.7 µM 101% | [5]; at 11.0 µM 100% | [5]; at 33.0 µM 100% | [5]; [17] 82% | [5]; at 50.0 µM 94.4% | [5]; at 100.0 µM 99% | [6]; at 3.7 µM 101% | [6]; at 11.0 µM 100% | [6]; at 33.0 µM 100% | [6]; at 100.0 µM 99% | [7]; [17] 100% | [7]; at 50.0 µM 93.5% | [8]; at 11.0 µM 99% | [8]; at 33.0 µM 99% | [8]; at 100.0 µM 99% | [9]; [17] 100% | [9]; at 50.0 µM 92.3% | [10]; at 3.7 µM 96% | [10]; at 11.0 µM 100% | [10]; at 33.0 µM 100% | [10]; [17] 99% | [10]; at 50.0 µM 92.8% | [10]; at 100.0 µM 99% | [11]; at 3.7 µM 91% | [11]; at 11.0 µM 99% | [11]; at 33.0 µM 100% | [11]; at 100.0 µM 98% | [12]; at 3.7 µM 99% | [12]; at 11.0 µM 100% | [12]; at 33.0 µM 100% | [12]; at 100.0 µM 99% | [13]; at 3.7 µM 99% | [13]; at 11.0 µM 99% | [13]; at 33.0 µM 100% | [13]; at 100.0 µM 99% | [14]; [17] 75% | [14]; at 50.0 µM 92.5% | [15]; at 3.7 µM 90% | [15]; at 11.0 µM 100% | [15]; at 33.0 µM 100% | [15]; at 100.0 µM 99%
